# Screening data: PubChem BioAssay, National Center for Advancing Translational Sciences (NCATS)
# A selection: hits, their analogues and other compounds. The true share with any hit is near 3.6%.
# GALK inh: qHTS Assay for Inhibitors of Human Galactokinase (GALK): NCGC Sytravon Library Screen; P51570; recombinant GALK, Kinase-Glo ATP luminescence, 1 h; Potency, µM (series often up to 57.5 µM), actives largely listed as inhibitors; 44,000 tested, under 10 active; AID 1347072, 2019
# Target sequence (P51570 whole entry, looked up): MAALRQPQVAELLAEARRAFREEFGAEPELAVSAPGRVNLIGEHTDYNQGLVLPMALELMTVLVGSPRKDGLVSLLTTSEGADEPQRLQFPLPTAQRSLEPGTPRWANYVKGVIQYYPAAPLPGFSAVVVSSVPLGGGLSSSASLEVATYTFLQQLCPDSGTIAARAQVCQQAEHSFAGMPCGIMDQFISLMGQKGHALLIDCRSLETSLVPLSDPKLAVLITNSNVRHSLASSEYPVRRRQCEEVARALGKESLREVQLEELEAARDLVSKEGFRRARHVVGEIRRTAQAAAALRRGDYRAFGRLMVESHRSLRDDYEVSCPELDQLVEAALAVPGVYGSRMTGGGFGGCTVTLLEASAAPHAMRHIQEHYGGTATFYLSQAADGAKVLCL
#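 Human GALK (5 nM) was incubated with 35 uM ATP and 100 uM galactose in 20 mM HEPES pH 8.0 with MgCl2, NaCl, DTT and BSA for 1 h at room temperature. Remaining ATP was measured by Kinase-Glo Plus luminescence.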
# NTMT1 inhibitor: Primary qHTS for Inhibitors of N-terminal methyltransferase 1 (NTMT1): MTaseGlo Assay | N-terminal Xaa-Pro-Lys N-methyltransferase 1 (Homo sapiens), Q9BV86 | NTMT1 MTase-Glo SAH luminescence, purified enzyme | Potency, µM (top dose mostly 114 µM), actives largely listed as inhibitors | 59,000 tested, 2.5% active | AID 1645870, 2021; note: nearly all actives have a fitted effect of over 65% in size
# Target sequence (Q9BV86 whole entry, looked up): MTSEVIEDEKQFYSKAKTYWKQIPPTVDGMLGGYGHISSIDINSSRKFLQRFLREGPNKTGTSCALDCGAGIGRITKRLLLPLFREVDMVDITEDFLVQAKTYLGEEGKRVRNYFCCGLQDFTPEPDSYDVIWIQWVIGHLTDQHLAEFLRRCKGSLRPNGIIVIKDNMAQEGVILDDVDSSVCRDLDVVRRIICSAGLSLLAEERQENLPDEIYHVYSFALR
# B2AR arrestin ag: qHTS assay of beta-arrestin-biased ligands of beta2-adrenergic receptor: NCGC Sytravon Library Screen | Beta-2 adrenergic receptor (Homo sapiens), P07550 | HTLA Tango cells, beta-arrestin recruitment, luciferase luminescence, 18 h | Potency, µM (highest dose often 46.1 µM), actives largely listed as activators | 44,000 tested, under 10 active
#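 Tango cells expressing recombinant beta2-AR and beta-arrestin were treated with compounds (up to 46 microM titration) in DMEM with 1% FBS for 18 hr at 37 degrees C. Beta-arrestin recruitment drove tTA-dependent luciferase, read by luminescence; curves were fitted and classed.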
# DRV1 agonist: qHTS for Agonists of Human Resolvin D1 Receptor DRV1. CHO-K1 GPR32 beta-arrestin PathHunter luminescence, 90 min; zero percent set by DMSO-only wells. Probable G-protein coupled receptor 32 (Homo sapiens), O75388. activation, % at 76.9 µM. 48,000 tested, 2.5% active;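 active = activation of at least 60% and not above a set upper limit, about 1 call in 100 departs from these limits; inconclusive = activation of 40% to 60%, or above that upper limit; inactive = activation under 40%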
#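 Readings come from a cell-based beta-arrestin complementation format: CHO-K1 GPR32 stable cells (2,500/well) treated 90 min with compounds, then beta-Gal substrate added for 1 h before chemiluminescence imaging.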
# GALC G270D up: A Novel Cell-Based Assay to Identify Small Molecules for B -Galactocerebrosidase; 45,000 tested, 0.1% active; AID 1159614, 2016; P54803; 145M-Twi-hGALC-G270D cells, HMU-beta-Gal fluorescence, 48 h; Potency, µM (top dose mostly 57.5 µM), usual class: activators; note: nearly all actives have a fitted effect of over 65% in size
#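 qHTS, 1536-well; 145M-Twi-hGALC-G270D cells (WT line also made) in DMEM/F12 + 10% FBS; compound incubation on live cells; HMU-β-gal 0.1 mM final, pH 5.2, NaTC; carbonate stop; fluorescence increase = enhanced residual activity.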
# TSG101-PTAP inh: qHTS Validation Assay for Inhibitors of HIV-1 Budding by Blocking the Interaction of PTAP/TSG101: Sytravon Library Screen. Tumor susceptibility gene 101 protein (Homo sapiens), Q99816. Fluorescence polarization, FITC-PTAP peptide/Tsg101, 20 min. Potency, µM (series often up to 115 µM), actives largely listed as inhibitors. 44,000 tested, under 10 active. AID 1347069, 2019
#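 Compounds pinned into 10 uM Tsg101 binding domain, then 50 nM FITC-PTAP peptide added in pH 7.5 HEPES buffer; FP read after 20 min, room temperature. Total S+P intensity flags fluorescent compounds; active cut-off <25 µM, efficacy <60%.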
# Hits are given with their value; 0 = inactive; ? = inconclusive; - = not tested or not shown; ! = repeats disagree; [ ] = dose if it differs, or a comment. Unless noted, calls come from the whole dose curve; as a rule, active = well fitted curve in the direction sought with a large enough effect; inconclusive = small, poorly fitted or top-dose-only effect, or another doubt; inactive = no such curve, though single readings can be large; an effect the other way counts as inactive or inconclusive.
SMILES,GALK inh,NTMT1 inhibitor,B2AR arrestin ag,DRV1 agonist,GALC G270D up,TSG101-PTAP inh
COc1ccccc1NC(=O)c1sc2nc3c(cc2c1N)CCCCCC3,0,0,0,0,11µM,0
CCc1oc2ccccc2c1C(=O)c1cc(Br)c(O)c(Br)c1,-,79µM,-,0,0,-
CCOCCCNc1ncnc2c1cnn2-c1ccc(C)c(C)c1,0,?,0,89.3,0,0
CN1CCc2nc3sc(C(=O)Nc4c(F)cccc4F)c(N)c3cc2C1,0,0,0,0,0,0
O=C(Nc1cccc(C(F)(F)F)c1)c1cccc(C(=O)Nc2cccc(C(F)(F)F)c2)c1,0,0,0,?,0,0
COC(=O)c1ccccc1NC(=O)Cn1nnc(-c2ccc(OC)cc2)n1,0,0,0,0,0,0
S=P(c1ccccc1)(c1ccccc1)c1nc(CCCc2ccccc2)n2ccccc12,-,0,-,-,-,-
CCOc1ccc(NC(=O)C2CC(=O)NC(=Nc3ccc(Cl)c(Cl)c3)S2)cc1 (stereo not drawn),0,0,0,0,0,0
CCOc1ccc(CNC(=O)c2ccc(Sc3ccc(Cl)cc3)c(NC(C)=O)c2)cc1OC,0,89.1µM,0,0,0,0
C=CCNC1=C2CC(C)CC(OC)C(O)C(C)/C=C(\C)C(OC(N)=O)C(OC)/C=C/C=C(\C)C(=O)NC(=CC1=O)C2=O (stereo not drawn),-,0,-,-,-,-
O=C(O)/C(S)=C/c1ccc(I)cc1,-,79µM,-,-,-,-
Cc1cnc(-c2ccccc2C(C)C)nc1NCc1ccc(C2CCCNC2)cc1 (stereo not drawn),-,0,-,-,-,-
CN(C)S(=O)(=O)N(CC(=O)NCCSc1ccc(Cl)cc1)c1ccccc1,0,0,0,70,0,0
CCc1cc2c(c(OCC(F)(F)F)c(C(=O)NC3CCN(C(=O)CO)CC3)n2C)c(=O)n1CC(=O)c1ccccc1,-,0,-,-,-,-
Cc1ccc(-n2ncc3c(Nc4ccc5c(c4)OCCO5)ncnc32)cc1Cl,0,0,0,0,0,0
COc1ccc2c(c1)c(C1=C(c3c[nH]c4ccccc34)C(=O)NC1=O)cn2CCCN(C)C,-,14µM,-,-,-,-
CC(=O)N[C@H](Cc1ccc(O)cc1)C(=O)N[C@H](CCCN=C(N)N)C(=O)N[C@H](Cc1ccccc1)C(N)=O,-,0,-,-,-,-
Cc1cc(N2CCCCC2)nc2ccc(NC(=O)c3ccc(F)cc3)cc12,0,0,0,105.4,0,0
CC(C)=CCC/C(C)=C/CC/C(C)=C/CSc1ccccc1C(=O)O,-,50µM,-,-,-,-
CC(=O)N[C@H]1[C@H](O[C@H]2CC[C@]3(C)C4CC=C5[C@@H]6CC(C)(C)CC[C@]6(C(=O)O)[C@H](O)C[C@@]5(C)[C@]4(C)CC[C@H]3C2(C)C)O[C@H](CO)[C@@H](O)[C@@H]1O (stereo partly drawn),-,0[12.6 µM],-,-,-,-
CCOc1ccc(NC(=O)Cn2nnc(C(=O)NCCc3ccccc3)c2N)cc1,0,0,0,87.7,0,0
CCN(c1ccc(C)cc1)S(=O)(=O)c1nnc(NC(=O)c2cccs2)s1,0,0,0,85,0,0
Cc1cccc(NC(=O)c2sc3nc4c(cc3c2N)CN(Cc2ccccc2)CC4)c1,0,0,0,0,0,0
Nc1c(C(=O)Nc2cccc(Cl)c2)sc2nc3c(cc12)CN(Cc1ccccc1)CC3,0,0,0,61,0,0
Cn1ccc2cc3c(cc21)CCN3C(=O)Nc1cccnc1,-,79µM!,-,0,0,-
SMILES,GALK inh,NTMT1 inhibitor,B2AR arrestin ag,DRV1 agonist,GALC G270D up,TSG101-PTAP inh
CCCCN(CC)C(=O)C1CCC(CNS(=O)(=O)c2cccc3nsnc23)CC1 (stereo not drawn),0,0,0,68,0,0
C[C@@H]1O[C@@H](O[C@H]2[C@H](Oc3cc(O)c(C(=O)CCc4ccc(O)cc4)c(O)c3)O[C@H](CO)[C@@H](O)[C@@H]2O)[C@H](O)[C@H](O)[C@H]1O,-,0,-,-,-,-
Cc1cc(C)c(NC(=O)Cn2c(=O)n(Cc3ccc(C(=O)NCc4ccco4)cc3)c(=O)c3sccc32)c(C)c1,0,50µM,0,0,0,0
Cc1ccc(NC(=O)c2sc3nc4c(cc3c2N)CN(Cc2ccccc2)CC4)cc1,0,0,0,116,0,0
CCN(Cc1cccnc1)C(=O)CN(c1ccc(OC)nc1)S(=O)(=O)c1ccccc1C,-,0,-,-,-,-
O=c1ccn(C2OC(CO)C(O)C2O)c(=O)[nH]1 (stereo not drawn),-,0,-,-,-,-
OCc1cc(C(O)CNCCCCCCOCCCCc2ccccc2)ccc1O (stereo not drawn),-,?,-,108!,0,-
C=C1c2cccc(O)c2C(O)=C2C(=O)[C@@]3(O)C(O)=C(C(N)=O)C(=O)[C@@H](N(C)C)[C@@H]3[C@@H](O)[C@H]12,-,13µM,-,-,-,-
CS(=O)(=O)c1ccc(-c2cn3ccccc3n2)cc1,-,7.08µM,-,0,0,-
CCN(CC)c1ncnc2c1cnn2-c1cc(Cl)ccc1C,0,0,0,72,0,0
CCCCC(CC)CN=C(N)NC(N)=NCCCCCCN=C(N)NC(N)=NCC(CC)CCCC (stereo not drawn),-,3.16µM,-,0,0,-
C[C@@H]1CC2C3C[C@H](F)C4=CC(=O)C=C[C@]4(C)[C@@]3(F)[C@@H](O)C[C@]2(C)[C@@]1(OC(=O)c1ccco1)C(=O)SCF (stereo partly drawn),-,0,-,-,-,-
CCN1CCc2nc3sc(C(=O)Nc4cccc(Cl)c4C)c(N)c3cc2C1,0,?,0,121,0,0
CN(C)CCCN1c2ccccc2Sc2ccc(Cl)cc21,-,?,-,63!,0,-
CCS(=O)(=O)c1cccc(C(=O)Nc2ccc(-c3nc4ccccc4s3)c(O)c2)c1,0,?,0,61,0,0
Cc1cc(C)cc(NC(=O)N2CCC(N3CCCCC3)CC2)c1,0,89.1µM,0,0,0,0
CCCCCCOc1cc2c(cc1N(C)c1ncc(C(=O)O)cn1)C(C)(C)CCC2(C)C,-,0,-,-,-,-
Cn1nc(-c2ccc(OCC(=O)Nc3cccc(C(F)(F)F)c3)cc2)c2ccccc2c1=O,0,0,0,84.7,0,0
Clc1ccc(C(c2ccccc2)c2c[nH]c3ccccc23)s1 (stereo not drawn),0,0,0,106.9,0,0
Cc1cc(C)cc(NS(=O)(=O)c2ccc(-n3cccn3)cc2)c1,0,0,0,0,0,0
Cc1cc(C)cc(C(=O)NOCCCCCC(=O)NO)c1,-,0,-,-,-,-
Cc1ccc(C(C)c2ccc(=O)n(CC(=O)NCCc3ccccc3)n2)cc1 (stereo not drawn),-,0,-,-,-,-
